What follows are compounds tested against Solute carrier family 2, facilitated glucose transporter member 1 (Homo sapiens) (UniProt P11166) (assay: ST_JUDE_LEISH: Cytotoxicity at 2uM final concentration against transgenic Leishmania Mexicana promastigotes LmGLUT1 that are glucose transport deficient and complemented with the human glucose transporter GLUT1. Activity is measured by DNA content using SYBR green in vitro).
Type: functional

Sequence of Solute carrier family 2, facilitated glucose transporter member 1 (Homo sapiens) (P11166 whole entry): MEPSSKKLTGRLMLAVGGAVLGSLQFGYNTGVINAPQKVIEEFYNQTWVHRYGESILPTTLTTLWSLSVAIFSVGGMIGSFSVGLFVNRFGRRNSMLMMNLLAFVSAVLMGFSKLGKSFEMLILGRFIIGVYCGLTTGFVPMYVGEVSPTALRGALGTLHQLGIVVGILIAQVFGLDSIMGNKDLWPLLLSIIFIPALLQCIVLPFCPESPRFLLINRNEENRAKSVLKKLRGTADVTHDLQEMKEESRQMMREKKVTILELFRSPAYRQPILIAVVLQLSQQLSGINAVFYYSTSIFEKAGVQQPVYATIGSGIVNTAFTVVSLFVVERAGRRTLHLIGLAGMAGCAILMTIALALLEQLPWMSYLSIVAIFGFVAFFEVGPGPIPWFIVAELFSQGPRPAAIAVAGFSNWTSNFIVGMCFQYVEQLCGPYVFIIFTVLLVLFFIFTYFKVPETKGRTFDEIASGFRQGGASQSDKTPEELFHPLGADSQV

| Structure (SMILES) | inhibition |
| --- | --- |
| O=C(Nc1ccc2c(c1)CCC2)c1cccc(N2CCN(c3ccncc3)CC2)c1 | 1.86% |
| CN(C)CCCn1cncc1-c1ccc2ncnc(Nc3ccc(OCc4ccccc4)cc3)c2c1 | 4.09% |
| CN1CCCN(Cc2ccc(-c3ccc(NC(=O)c4ccc(Cl)cc4)cc3)cc2)CC1 | 63.1% |
| COc1cc2c(cc1OC)CN(c1cc(N)c3cc(OC)c(OC)cc3n1)CC2 | 1.34% |
| NC1(C(=O)O)Cc2ccc(Cl)cc2C1 (stereo not given) | 5.91% |
| OC(CNc1cccc(Cl)c1)Cn1c2ccc(Cl)cc2c2cc(Cl)ccc21 (stereo not given) | 3.75% |
| O=C(NC1CCN(Cc2ccccc2O)C1)c1cccc(C(F)(F)F)c1 (stereo not given) | 0.25% |
| N#Cc1ccc2c(c1)CCN(CCC1CCC(NC(=O)/C=C/c3c[nH]c4c(Br)cccc34)CC1)CC2 (stereo not given) | 16.5% |
| COc1cc(C=CC(=O)N2CCC3(CC2)CC(=O)c2ccccc2O3)cc(OC)c1OC | 1.6% |
| COc1ccc(CNC2CCN(C)CC2)cc1-c1ccc(S(=O)(=O)NCCN2CCCC2)s1 | -3.47% |
| O=c1c2cccnc2sn1-c1ccccc1 | 0.94% |
| CCOc1ccc(OCC(=O)Nc2nc(-c3ccc(OC)cc3)c(C)s2)cc1 | 0.75% |
| Cc1cccc2nc(-c3cccc(-c4cccc(NC(=O)CNc5ccc(C(N)=O)cc5)c4)c3)[nH]c12 | 4.73% |
| O=C(Nc1cccc(Cl)c1)N[C@H]1CCN(Cc2ccc(OCCCN3CCCCC3)cc2)C1 | 9.4% |
| COc1c(C2CCN(CCN3CCC(NC(=O)c4ccc(-c5ccc(C(F)(F)F)cc5)cc4)CC3)CC2)ccc2c1CCCC2 | 0.78% |
| CN(C)C(=O)CC(=O)NCc1c(Cl)cccc1Cl | 0.42% |
| COc1cccc(C(=O)Nc2nonc2-c2ccc(OC)c(OC)c2)c1 | 2.16% |
| OC1CCCN(Cc2ccc(-c3ccc(-c4nc5cc(F)ccc5[nH]4)cc3)cc2)C1 (stereo not given) | 9.06% |
| O=C(/C=C/c1ccc(Cl)c(Cl)c1)N1CCC(CN2CCC(Cc3nc4ccccc4[nH]3)CC2)CC1 | 1.43% |
| C(=N\Nc1nccc2sc(-c3cccnc3)cc12)/c1cccnc1 | 2.11% |

| Structure (SMILES) | inhibition |
| --- | --- |
| CC(C)CCN1CCC(Oc2ccc(NC(=O)c3cccs3)cc2Cl)C1 (stereo not given) | 10.2% |
| N#CN1CC[C@@H](NS(=O)(=O)Cc2ccc(Cl)c(Cl)c2)C1 | 5.72% |
| CC1(C)NC(N)=NC(=N)N1OCCCOc1cc(Cl)ccc1Cl | 13.6% |
| COc1ccc(NC(=O)/C=C/c2cc(F)cc(C(F)(F)F)c2)cc1OCCN(C(C)C)C(C)C | 9.32% |
| CCCCC(CC)NC(=O)[C@H]1CNCCN1C(=O)CCCc1ccccc1 (stereo not given in full) | 1.73% |
| CN1CC(c2ccccc2)c2cc(O)c(CN3CCCCC3)cc2CC1Cc1ccccc1 (stereo not given) | 9.54% |
| CC(=O)c1ccc(NC(=O)C2c3ccccc3C(=O)N(CC(C)C)C2c2cccs2)cc1 (stereo not given) | -0.43% |
| COc1ccccc1C(=O)Nc1cccc(N2CCC(NCc3ccc(-n4cccn4)cc3)CC2)c1 | 9.93% |
| Cc1nc(NCc2ccccc2)cc(NCC(O)c2ccc(O)cc2)n1 (stereo not given) | 8.37% |
| O=C(Nc1ccc(-c2cccc(-c3nc4cc(C(F)(F)F)ccc4[nH]3)c2)cc1)c1ccncc1 | 0.97% |
| CCCCCCc1c(C)nc2cc(OC)ccc2c1O | 3.2% |
| Cc1noc(-c2ccccc2)c1CN1CCCC2(CC(C(=O)NCc3cccc(F)c3F)=NO2)C1 (stereo not given) | 0.11% |
| COc1cc2c(cc1OC)CN(CCCCNC(=O)c1ccc(NC(=O)c3cc(Cl)cc(Cl)c3)cc1)CC2 | 2.09% |
| CCOc1ccccc1C(=O)Nc1cccc(-c2nc3ncccn3c2C)c1 | 2.41% |
| O=C(NCCN1CCC(NC(=O)c2ccc(-c3ccccn3)s2)CC1)c1ccc(Cl)c(Cl)c1 | 3.53% |
| CC(C)c1ccc(N(CC(=O)N/N=C/c2ccc(C(F)(F)F)cc2)S(=O)(=O)c2ccc(C(F)(F)F)cc2)cc1 | 4.88% |
| CCCCNC(=O)c1[nH]c2c(NC(=O)COc3ccccc3)cccc2c1-c1cccc(NC(=O)C(N)CO)c1 (stereo not given) | 10.1% |
| CN(C)c1ccc(CN2CCC(CNC(=O)c3cc(-c4ccccc4Cl)cs3)C2)cc1 (stereo not given) | 0.57% |
| CS(=O)(=O)c1ccc(CNCc2cccc(-c3cccc(-c4nc5cc(F)ccc5[nH]4)c3)c2)cc1 | 2.4% |
| COc1ccc(-c2cnc3ccc(NCCCO)nn23)cc1OC | -0.63% |

Each compound was assayed against Hexose transporter 1 (Plasmodium falciparum) (UniProt O97467) (assay: ST_JUDE_LEISH: Cytotoxicity at 2uM final concentration against transgenic Leishmania Mexicana promastigotes LmPfHT that are glucose transport deficient and complemented with the Plasmodium falciparum hexose transporter. Activity is measured by DNA content using SYBR green in vitro).
Type: functional

| Structure (SMILES) | inhibition |
| --- | --- |
| O=C(Nc1ccc2c(c1)CCC2)c1cccc(N2CCN(c3ccncc3)CC2)c1 | 4.51% |
| CN(C)CCCn1cncc1-c1ccc2ncnc(Nc3ccc(OCc4ccccc4)cc3)c2c1 | 6.87% |
| CN1CCCN(Cc2ccc(-c3ccc(NC(=O)c4ccc(Cl)cc4)cc3)cc2)CC1 | 50% |
| COc1cc2c(cc1OC)CN(c1cc(N)c3cc(OC)c(OC)cc3n1)CC2 | 0.25% |
| NC1(C(=O)O)Cc2ccc(Cl)cc2C1 (stereo not given) | 2.95% |
| OC(CNc1cccc(Cl)c1)Cn1c2ccc(Cl)cc2c2cc(Cl)ccc21 (stereo not given) | 1.59% |
| O=C(NC1CCN(Cc2ccccc2O)C1)c1cccc(C(F)(F)F)c1 (stereo not given) | 0.49% |
| N#Cc1ccc2c(c1)CCN(CCC1CCC(NC(=O)/C=C/c3c[nH]c4c(Br)cccc34)CC1)CC2 (stereo not given) | 15.6% |
| COc1cc(C=CC(=O)N2CCC3(CC2)CC(=O)c2ccccc2O3)cc(OC)c1OC | 2.09% |
| COc1ccc(CNC2CCN(C)CC2)cc1-c1ccc(S(=O)(=O)NCCN2CCCC2)s1 | -0.23% |
| O=c1c2cccnc2sn1-c1ccccc1 | 0.87% |
| CCOc1ccc(OCC(=O)Nc2nc(-c3ccc(OC)cc3)c(C)s2)cc1 | 1.74% |
| Cc1cccc2nc(-c3cccc(-c4cccc(NC(=O)CNc5ccc(C(N)=O)cc5)c4)c3)[nH]c12 | 4.35% |
| O=C(Nc1cccc(Cl)c1)N[C@H]1CCN(Cc2ccc(OCCCN3CCCCC3)cc2)C1 | 9.12% |
| COc1c(C2CCN(CCN3CCC(NC(=O)c4ccc(-c5ccc(C(F)(F)F)cc5)cc4)CC3)CC2)ccc2c1CCCC2 | 1.26% |
| CN(C)C(=O)CC(=O)NCc1c(Cl)cccc1Cl | 4.4% |
| COc1cccc(C(=O)Nc2nonc2-c2ccc(OC)c(OC)c2)c1 | 2.49% |
| OC1CCCN(Cc2ccc(-c3ccc(-c4nc5cc(F)ccc5[nH]4)cc3)cc2)C1 (stereo not given) | 8.43% |
| O=C(/C=C/c1ccc(Cl)c(Cl)c1)N1CCC(CN2CCC(Cc3nc4ccccc4[nH]3)CC2)CC1 | 1.29% |
| C(=N\Nc1nccc2sc(-c3cccnc3)cc12)/c1cccnc1 | 1.38% |

| Structure (SMILES) | inhibition |
| --- | --- |
| CC(C)CCN1CCC(Oc2ccc(NC(=O)c3cccs3)cc2Cl)C1 (stereo not given) | 11.8% |
| N#CN1CC[C@@H](NS(=O)(=O)Cc2ccc(Cl)c(Cl)c2)C1 | 4.08% |
| CC1(C)NC(N)=NC(=N)N1OCCCOc1cc(Cl)ccc1Cl | 13.5% |
| COc1ccc(NC(=O)/C=C/c2cc(F)cc(C(F)(F)F)c2)cc1OCCN(C(C)C)C(C)C | 9.92% |
| CCCCC(CC)NC(=O)[C@H]1CNCCN1C(=O)CCCc1ccccc1 (stereo not given in full) | 1.94% |
| CN1CC(c2ccccc2)c2cc(O)c(CN3CCCCC3)cc2CC1Cc1ccccc1 (stereo not given) | 7.19% |
| CC(=O)c1ccc(NC(=O)C2c3ccccc3C(=O)N(CC(C)C)C2c2cccs2)cc1 (stereo not given) | 0.9% |
| COc1ccccc1C(=O)Nc1cccc(N2CCC(NCc3ccc(-n4cccn4)cc3)CC2)c1 | 10.7% |
| Cc1nc(NCc2ccccc2)cc(NCC(O)c2ccc(O)cc2)n1 (stereo not given) | 8.57% |
| O=C(Nc1ccc(-c2cccc(-c3nc4cc(C(F)(F)F)ccc4[nH]3)c2)cc1)c1ccncc1 | 1.99% |
| CCCCCCc1c(C)nc2cc(OC)ccc2c1O | 5.49% |
| Cc1noc(-c2ccccc2)c1CN1CCCC2(CC(C(=O)NCc3cccc(F)c3F)=NO2)C1 (stereo not given) | -0.09% |
| COc1cc2c(cc1OC)CN(CCCCNC(=O)c1ccc(NC(=O)c3cc(Cl)cc(Cl)c3)cc1)CC2 | 3.93% |
| CCOc1ccccc1C(=O)Nc1cccc(-c2nc3ncccn3c2C)c1 | -0.3% |
| O=C(NCCN1CCC(NC(=O)c2ccc(-c3ccccn3)s2)CC1)c1ccc(Cl)c(Cl)c1 | 4.02% |
| CC(C)c1ccc(N(CC(=O)N/N=C/c2ccc(C(F)(F)F)cc2)S(=O)(=O)c2ccc(C(F)(F)F)cc2)cc1 | 2.56% |
| CCCCNC(=O)c1[nH]c2c(NC(=O)COc3ccccc3)cccc2c1-c1cccc(NC(=O)C(N)CO)c1 (stereo not given) | 9.02% |
| CN(C)c1ccc(CN2CCC(CNC(=O)c3cc(-c4ccccc4Cl)cs3)C2)cc1 (stereo not given) | -3.68% |
| CS(=O)(=O)c1ccc(CNCc2cccc(-c3cccc(-c4nc5cc(F)ccc5[nH]4)c3)c2)cc1 | 0.6% |
| COc1ccc(-c2cnc3ccc(NCCCO)nn23)cc1OC | 0.58% |

Reference: ChEMBL document CHEMBL3433997, “St. Jude Leishmania screening dataset” (2016)
